Assay results from PubChem BioAssay AID1159580 (chemical genetic matrix, 2015).
The campaign covered roughly 5,500 compounds. About 2,000 (36%) were called active. Inconclusive results (about 18%) are left out. Rule as the data show it: active = normalized growth mostly below about 0.91 (no sharp cut-off); inconclusive = no clear call, values can overlap the other calls; inactive = mostly above about 0.92. The list shows a part of the results.

Experiment: chemical genetic growth profiling, strain panel (AID 1159580);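 also: tested at 20 µM; growth read once vehicle control cultures reached saturation at 30 °C; 1 = growth at the plate median or of vehicle wells; lower values mean less growth of the strain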
Conditions: growth OD

Measured: normalized growth

COC1=CC(=O)C[C@@H](C)[C@]12Oc1c(Cl)c(OC)cc(OC)c1C2=O
inactive: S. cerevisiae deletion strains, locus YJR075W, strain HOC1, hits give low values 1.03 | S. cerevisiae deletion strains, locus YKL009W, strain mrt4, hits give low values 1 | S. cerevisiae deletion strains, locus YKL068W, hits give low values 0.986 | S. cerevisiae deletion strains, locus YKL085W, strain MDH1 (second series), hits give low values 0.989 | S. cerevisiae deletion strains, locus YKL085W, strain MDH1, hits give low values 0.989 | S. cerevisiae deletion strains, locus YKL160W, strain elf1, hits give low values 1.02 | S. cerevisiae deletion strains, locus YKL190W, strain CNB1, hits give low values 1 | S. cerevisiae deletion strains, locus YKR001C, strain vps1, hits give low values 0.995 | S. cerevisiae deletion strains, locus YKR026C, strain gcn3, hits give low values 0.979 | S. cerevisiae deletion strains, locus YKR091W, strain srl3, hits give low values 0.989 | S. cerevisiae deletion strains, locus YLL001W, strain dnm1, hits give low values 0.984 | S. cerevisiae deletion strains, locus YLL026W, hits give low values 0.984 | S. cerevisiae deletion strains, locus YLL041C, strain sdh2, hits give low values 0.996 | S. cerevisiae deletion strains, locus YLR027C, strain aat2, hits give low values 0.993 | S. cerevisiae deletion strains, locus YLR039C, strain RIC1, hits give low values 0.983 | S. cerevisiae deletion strains, locus YLR058C, strain SHM2, hits give low values 0.996 | S. cerevisiae deletion strains, locus YLR102C, strain apc9, hits give low values 1 | S. cerevisiae deletion strains, locus YLR113W, strain HOG1, hits give low values 1 | S. cerevisiae deletion strains, locus YLR221C, strain rsa3, hits give low values 0.956 | S. cerevisiae deletion strains, locus YLR258W, strain gsy2, hits give low values 0.982 | S. cerevisiae deletion strains, locus YLR262C, strain YPT6 (second series), hits give low values 0.967 | S. cerevisiae deletion strains, locus YLR262C, strain YPT6, hits give low values 0.936 | S. cerevisiae deletion strains, locus YLR268W, strain sec22, hits give low values 0.994 | S. cerevisiae deletion strains, locus YLR320W, strain mms22, hits give low values 0.982 | S. cerevisiae deletion strains, locus YLR330W, strain CHS5, hits give low values 0.994 | S. cerevisiae deletion strains, locus YLR342W, strain FKS1 (second series), hits give low values 0.979 | S. cerevisiae deletion strains, locus YLR342W, strain FKS1, hits give low values 0.972 | S. cerevisiae deletion strains, locus YLR357W, strain rsc2, hits give low values 1.01 | S. cerevisiae deletion strains, locus YLR370C, strain arc18, hits give low values 0.943 | S. cerevisiae deletion strains, locus YLR371W, strain rom2, hits give low values 0.987 | S. cerevisiae deletion strains, locus YLR384C, strain iki3, hits give low values 0.993 | S. cerevisiae deletion strains, locus YLR418C, strain cdc73, hits give low values 0.987 | S. cerevisiae deletion strains, locus YML016C, strain PPZ1, hits give low values 0.991 | S. cerevisiae deletion strains, locus YML032C, strain rad52, hits give low values 0.986 | S. cerevisiae deletion strains, locus YML120C, strain ndi1, hits give low values 0.951 | S. cerevisiae deletion strains, locus YML124C, strain tub3, hits give low values 0.99 | S. cerevisiae deletion strains, locus YMR058W, strain fet3, hits give low values 0.999 | S. cerevisiae deletion strains, locus YMR078C, strain ctf18, hits give low values 0.987 | S. cerevisiae deletion strains, locus YMR125W, strain sto1, hits give low values 0.988 | S. cerevisiae deletion strains, locus YMR129W, hits give low values 0.983 | S. cerevisiae deletion strains, locus YMR205C, strain PFK2, hits give low values 1.01 | S. cerevisiae deletion strains, locus YMR223W, strain ubp8, hits give low values 0.988 | S. cerevisiae deletion strains, locus YMR231W, strain pep5, hits give low values 0.991 | S. cerevisiae deletion strains, locus YMR263W, strain SAP30, hits give low values 1.01 | S. cerevisiae deletion strains, locus YMR307W, strain GAS1, hits give low values 0.847 | S. cerevisiae deletion strains, locus YNL067W, strain RPL9B, hits give low values 1.04 | S. cerevisiae deletion strains, locus YNL071W, strain lat1, hits give low values 0.992 | S. cerevisiae deletion strains, locus YNL128W, strain TEP1, hits give low values 1 | S. cerevisiae deletion strains, locus YNL153C, strain GIM3, hits give low values 1.04 | S. cerevisiae deletion strains, locus YNL183C, strain NPR1, hits give low values 0.958 | S. cerevisiae deletion strains, locus YNL209W, strain ssb2, hits give low values 0.984 | S. cerevisiae deletion strains, locus YNL233W, strain BNI4, hits give low values 1.06 | S. cerevisiae deletion strains, locus YNL248C, strain rpa49, hits give low values 1.05 | S. cerevisiae deletion strains, locus YNL250W, strain rad50, hits give low values 1 | S. cerevisiae deletion strains, locus YNL271C, strain bni1, hits give low values 0.99 | S. cerevisiae deletion strains, locus YNL298W, strain CLA4, hits give low values 0.995 | S. cerevisiae deletion strains, locus YNL307C, strain MCK1, hits give low values 1 | S. cerevisiae deletion strains, locus YNL322C, strain KRE1 (second series), hits give low values 0.991 | S. cerevisiae deletion strains, locus YNL322C, strain KRE1, hits give low values 1 | S. cerevisiae deletion strains, locus YNR049C, strain mso1, hits give low values 0.98 | S. cerevisiae deletion strains, locus YNR052C, strain pop2, hits give low values 0.999 | S. cerevisiae deletion strains, locus YOL006C, strain TOP1, hits give low values 1.11 | S. cerevisiae deletion strains, locus YOL012C, strain htz1 0.916 | S. cerevisiae deletion strains, locus YOL147C, strain pex11, hits give low values 0.993 | S. cerevisiae deletion strains, locus YOR001W, strain rrp6, hits give low values 0.967 | S. cerevisiae deletion strains, locus YOR061W, strain CKA2, hits give low values 0.968 | S. cerevisiae deletion strains, locus YOR069W, strain VPS5, hits give low values 0.993 | S. cerevisiae deletion strains, locus YOR070C, strain gyp1, hits give low values 0.977 | S. cerevisiae deletion strains, locus YOR080W, strain dia2, hits give low values 0.982 | S. cerevisiae deletion strains, locus YOR083W, strain WHI5, hits give low values 1.02 | S. cerevisiae deletion strains, locus YOR106W, strain vam3, hits give low values 1 | S. cerevisiae deletion strains, locus YOR136W, strain idh2, hits give low values 1 | S. cerevisiae deletion strains, locus YOR144C, strain elg1, hits give low values 0.988 | S. cerevisiae deletion strains, locus YOR184W, strain ser1, hits give low values 0.991 | S. cerevisiae deletion strains, locus YOR231W, strain MKK1, hits give low values 1.01 | S. cerevisiae deletion strains, locus YOR265W, strain rbl2, hits give low values 0.978 | S. cerevisiae deletion strains, locus YOR270C, strain vph1, hits give low values 0.952 | S. cerevisiae deletion strains, locus YOR290C, strain snf2, hits give low values 1.03 | S. cerevisiae deletion strains, locus YOR316C, strain cot1, hits give low values 0.992 | S. cerevisiae deletion strains, locus YPL051W, strain arl3, hits give low values 1.02 | S. cerevisiae deletion strains, locus YPL055C, strain LGE1, hits give low values 0.985 | S. cerevisiae deletion strains, locus YPL078C, strain atp4, hits give low values 1.03 | S. cerevisiae deletion strains, locus YPL106C, strain sse1, hits give low values 0.964 | S. cerevisiae deletion strains, locus YPL240C, strain hsp82, hits give low values 0.988 | S. cerevisiae deletion strains, locus YPL241C, strain CIN2, hits give low values 0.992 | S. cerevisiae deletion strains, locus YPL256C, strain CLN2, hits give low values 0.985 | S. cerevisiae deletion strains, locus YPR119W, strain clb2, hits give low values 0.99 | S. cerevisiae deletion strains, locus YPR141C, strain kar3, hits give low values 0.978 | S. cerevisiae deletion strains, locus YPR163C, strain tif3, hits give low values 0.98 | S. cerevisiae deletion strains, locus YPR167C, strain met16, hits give low values 0.99 | S. cerevisiae deletion strains, strain wtn01, hits give low values 0.998 | S. cerevisiae strains, strain wild type, hits give low values 0.988
